The target of test [1] is Lysosomal acid glucosylceramidase (Homo sapiens) (UniProt P04062). In words: Glucocerebrosidase-p2 (AID 348; in the data active = potency below about 10 µM; also: potency is read from the fitted curve at half-maximal effect). Particulars: purified GBA, blue fluorogenic substrate, 40 min. The method in brief:
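Normal human glucocerebrosidase (0.2 nM) with blue fluorogenic substrate (80 uM final) in citrate/phosphate pH 5.9 with 10mM sodium taurocholate, 0.01% tween-20; 40 min RT, NaOH/glycine stop; fluorescence Ex 365/Em 440; AC50 from a titration from 0.6 nM upwards.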

Test [2] in a line: AP1 Signaling Pathway (AID 357).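 Also: ME-180 reporter cells stimulated with EGF at its EC50 level; % is scaled to controls: 0 for no effect and ±100 for the full control effect.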 Particulars: ME-180 AP-1-bla reporter, EGF-induced, beta-lactamase ratio, 5 h; at 7.69 µM (top of the series) unless noted. The method in brief:
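A ratiometric CCF4 readout (405 nm excitation; 460 and 530 nm emission) quantified AP-1-driven beta-lactamase in ME-180 cells after 5 h with compound and EC50 EGF; AC50 values were derived for activators and inhibitors.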

Test [3] concerns the target Cytochrome P450 1A2 (Homo sapiens) (UniProt P05177). Briefly: p450-cyp1a2 (AID 410; calls by dose curve; also: potency is read from the fitted curve at half-maximal effect;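 as to activity change, negative = inhibition: -100% = full effect of reference inhibitor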). Put shortly: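 Read-out is luminescence from luciferin produced by CYP1A2 demethylation of Luciferin-ME (100uM, at Km). Detection reagent stopped the 60 min NADPH-dependent reaction; signals were normalized to 57 uM furafylline.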
Test [4] in a line: NFAT Signaling Pathway (AID 444).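 Also: carbachol stimulus at about its EC50 of 1 µM final; % is scaled to controls: 0 for no effect and ±100 for the full control effect.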 Particulars: Jurkat NFAT-bla M1, carbachol, beta-lactamase ratio, 5 h; at 7.69 µM (top of the series) unless noted. The method in brief: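 Jurkat cells with NFAT-driven β-lactamase reporter and co-expressed M1 receptor, stimulated with carbachol (final 1 uM, ~EC50), compound titration, 5 h at 37 °C. CCF4 loaded 1 h at RT; 460/530 nm ratio gave %activity and AC50.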

Test [5] is described as follows: Stat Signaling Pathway (AID 446).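 Also: ME-180 cervical cancer cells given 40 pM IL-6 alongside compound; SIE-controlled beta-lactamase reporter measured as 460/530 nm FRET emission ratio; % is scaled to controls: 0 for no effect and ±100 for the full control effect.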 Particulars: ME-180 (cervical carcinoma) SIE beta-lactamase reporter, IL-6 stimulated, 5 h; at 7.69 µM (top of the series) unless noted. Put shortly: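 Compound effects on IL-6-induced STAT reporter activity were measured in ME-180 cells. After overnight culture, cells were co-treated with 40 pM IL-6 for 5 hrs before beta-lactamase substrate loading at room temperature.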

The target in test [6] is Glucocorticoid receptor (Homo sapiens) (UniProt P04150). In words: GR-GFP Redistribution (AID 450;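 active = compounds whose dose series gives a full or clear partial fitted curve of increased nuclear translocation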; also: potency is read from the fitted curve at half-maximal effect). Particulars: U2OS GR-GFP nuclear translocation, laser cytometry, 2 h.
Test [7] shares this target. Briefly: GR-EFC Redistribution (AID 451; calls by dose curve; also: potency is read from the fitted curve at half-maximal effect). Particulars: CHO-K1 GR-EFC translocation, beta-gal luminescence, 2 h. Put shortly:
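CHO-K1 cells expressing nuclear EA and GR-ED fragments of b-gal; compounds titrated up to 46 uM final, 2 h at 37 C. GR nuclear translocation read as complemented b-gal luminescence after 1 h RT detection.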

In test [8] the target is Mitogen-activated protein kinase 10 (Mus musculus) (UniProt Q61831). Briefly: JNK3 AlphaScreen Assay (AID 530).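 Also: kinase came from lysate of stimulated human HepG2 cells; signal reports phosphorylation of biotinylated GST-cJun 1-79 at Ser73 with 10 µM ATP; % is scaled to controls: 0 for no effect and ±100 for the full control effect.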 The method in brief:
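HepG2 lysate (IL-1b/TNFa pre-activated) + biotin-GST-cJun 1-79 + anti-pSer73 cJun; cpd titration, 15 min RT; ATP 10 uM start; Tris pH 7.6, MgCl2, DTT, vanadate; beads in EDTA buffer; AlphaScreen.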
(In Alpha technology, singlet oxygen from a donor bead excites a nearby acceptor bead.)

The target in test [9] is 3',5'-cyclic-AMP phosphodiesterase 4B (Homo sapiens) (UniProt Q07343). In words: qHTS Assay for Inhibitors of PDE-IV (AID 607; active = well fitted activation curve with a large enough effect in the main read-out, with a control signal flat, not every such curve was filed as active; also: % of control where 0% means no effect). The method in brief:
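ACTOne HEK293 cells carry a modified cAMP-gated CNG channel and express endogenous PDE4; plated 1000 cells/well, compounds up to 22.9 uM final. Membrane-potential dye fluorescence (ex 535/em 590) was read; parental cells received 10 uM forskolin + 100 uM RO 20-1724.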
In general terms: qHTS replaces the single test concentration by a dilution series.

Unmarked numbers belong to inactive results. Inconclusive results are not listed. Calls of active or inactive are those of the source. Unless noted, calls follow the shape of the dose curve; as a rule, active = well fitted curve in either direction with a large enough effect (not every such curve was filed as active); inconclusive = small, poorly fitted or top-dose-only effect, or another doubt; inactive = flat fitted curve, though single readings scatter. Where only a bound is given, the exact number is not on record here.

Sequence of Lysosomal acid glucosylceramidase (Homo sapiens) (P04062 whole entry, looked up): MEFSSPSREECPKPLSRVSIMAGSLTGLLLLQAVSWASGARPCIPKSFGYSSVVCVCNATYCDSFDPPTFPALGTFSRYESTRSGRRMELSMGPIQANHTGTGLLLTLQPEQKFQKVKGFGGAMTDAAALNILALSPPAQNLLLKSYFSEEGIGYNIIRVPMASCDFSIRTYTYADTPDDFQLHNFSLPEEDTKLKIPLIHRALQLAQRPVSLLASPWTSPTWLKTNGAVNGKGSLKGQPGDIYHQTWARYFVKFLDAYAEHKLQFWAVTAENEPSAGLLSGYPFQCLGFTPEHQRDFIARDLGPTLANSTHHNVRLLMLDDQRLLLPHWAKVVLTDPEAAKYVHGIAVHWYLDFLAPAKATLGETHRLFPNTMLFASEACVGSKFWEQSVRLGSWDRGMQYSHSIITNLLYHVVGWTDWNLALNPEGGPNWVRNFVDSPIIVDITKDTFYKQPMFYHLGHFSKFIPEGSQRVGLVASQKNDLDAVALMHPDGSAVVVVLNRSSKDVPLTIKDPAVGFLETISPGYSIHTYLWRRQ
Sequence of Glucocorticoid receptor (Homo sapiens) (P04150 whole entry, looked up): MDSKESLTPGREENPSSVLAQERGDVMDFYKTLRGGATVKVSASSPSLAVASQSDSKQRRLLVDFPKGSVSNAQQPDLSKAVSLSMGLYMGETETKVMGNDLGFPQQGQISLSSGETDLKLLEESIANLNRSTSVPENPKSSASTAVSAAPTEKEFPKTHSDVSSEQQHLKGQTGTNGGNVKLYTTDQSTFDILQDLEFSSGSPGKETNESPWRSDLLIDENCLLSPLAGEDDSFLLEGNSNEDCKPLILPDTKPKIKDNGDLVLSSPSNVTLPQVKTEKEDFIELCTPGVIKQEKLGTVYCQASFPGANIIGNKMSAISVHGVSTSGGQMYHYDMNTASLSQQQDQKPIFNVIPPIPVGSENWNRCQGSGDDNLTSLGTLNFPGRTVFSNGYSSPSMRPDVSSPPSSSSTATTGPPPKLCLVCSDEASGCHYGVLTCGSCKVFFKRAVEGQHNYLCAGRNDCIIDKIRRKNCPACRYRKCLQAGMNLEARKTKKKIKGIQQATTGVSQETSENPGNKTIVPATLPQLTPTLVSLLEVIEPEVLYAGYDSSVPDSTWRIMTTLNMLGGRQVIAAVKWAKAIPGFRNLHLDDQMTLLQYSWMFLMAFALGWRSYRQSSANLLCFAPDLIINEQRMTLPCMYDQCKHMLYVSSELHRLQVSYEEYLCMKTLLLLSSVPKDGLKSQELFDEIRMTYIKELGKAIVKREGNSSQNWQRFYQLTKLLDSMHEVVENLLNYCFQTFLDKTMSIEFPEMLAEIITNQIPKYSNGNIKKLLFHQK
Sequence of Cytochrome P450 1A2 (Homo sapiens) (P05177 whole entry, looked up): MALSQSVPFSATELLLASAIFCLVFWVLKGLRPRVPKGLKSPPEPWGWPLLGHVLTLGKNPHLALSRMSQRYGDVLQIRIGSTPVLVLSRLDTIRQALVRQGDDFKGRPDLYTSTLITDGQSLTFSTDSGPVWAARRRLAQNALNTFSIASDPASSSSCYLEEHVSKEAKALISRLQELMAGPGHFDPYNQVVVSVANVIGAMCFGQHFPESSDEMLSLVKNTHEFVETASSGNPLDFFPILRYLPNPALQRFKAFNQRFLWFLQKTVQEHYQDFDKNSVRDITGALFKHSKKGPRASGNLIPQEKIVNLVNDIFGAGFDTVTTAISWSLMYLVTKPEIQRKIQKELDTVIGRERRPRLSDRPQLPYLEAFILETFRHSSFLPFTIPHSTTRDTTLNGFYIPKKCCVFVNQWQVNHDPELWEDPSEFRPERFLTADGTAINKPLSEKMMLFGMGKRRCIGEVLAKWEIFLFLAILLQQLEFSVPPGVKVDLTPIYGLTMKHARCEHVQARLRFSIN
Sequence of 3',5'-cyclic-AMP phosphodiesterase 4B (Homo sapiens) (Q07343 whole entry, looked up): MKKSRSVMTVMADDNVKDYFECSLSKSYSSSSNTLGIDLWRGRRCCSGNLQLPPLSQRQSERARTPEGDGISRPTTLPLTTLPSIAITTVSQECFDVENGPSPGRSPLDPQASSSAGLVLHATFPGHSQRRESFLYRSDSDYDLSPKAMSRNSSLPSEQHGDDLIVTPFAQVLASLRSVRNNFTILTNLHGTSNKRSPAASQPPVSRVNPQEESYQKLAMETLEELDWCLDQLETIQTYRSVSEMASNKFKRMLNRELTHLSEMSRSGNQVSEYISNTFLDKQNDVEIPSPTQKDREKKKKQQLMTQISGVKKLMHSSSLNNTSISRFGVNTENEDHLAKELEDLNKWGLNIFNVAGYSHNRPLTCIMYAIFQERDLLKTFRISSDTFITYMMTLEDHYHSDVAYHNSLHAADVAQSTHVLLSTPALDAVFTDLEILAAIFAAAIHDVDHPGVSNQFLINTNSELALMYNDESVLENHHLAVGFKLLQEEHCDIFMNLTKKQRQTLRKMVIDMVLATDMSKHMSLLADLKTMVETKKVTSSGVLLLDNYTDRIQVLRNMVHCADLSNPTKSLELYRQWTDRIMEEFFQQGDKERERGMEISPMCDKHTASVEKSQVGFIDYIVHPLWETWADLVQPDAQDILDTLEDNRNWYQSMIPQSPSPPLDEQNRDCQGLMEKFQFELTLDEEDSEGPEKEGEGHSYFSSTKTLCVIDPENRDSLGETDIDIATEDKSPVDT

With `CN(C)CCCn1c2ccccc2c2cnccc21`, the Potency is above 11.4 µM in [1], above 46 µM in test [6] and above 9.22 µM in test [7]. Further, the activity change, negative = inhibition in test [2] is 1.6%; in test [3], -20% [at 2.29 µM]; in test [4], 2.32%. Further, in [5], the activity, negative = inhibition was 13.9%. Also, the Potency result in test [8] and in [9] was “inactive” in each case.
Consider `NC[C@H]1O[C@H](n2cnc3c(N)ncnc32)C[C@@H]1O`, for which the Potency in test [1] is above 11.4 µM; in [6] it was above 46 µM; in [7] it was above 9.22 µM. Moreover, the activity change, negative = inhibition in test [2] was -8.42%; in test [4], 7.55%. The Potency entry in [3], in test [8] and in test [9] was “inactive” throughout. Further, the activity, negative = inhibition in [5] was 9.05%.
As for `O=C(O)CCCCn1ccc(=O)[nH]c1=O`, the Potency in [1] is above 11.4 µM; in [6] it was above 46 µM; in test [7], above 9.22 µM. Moreover, the values for the activity change, negative = inhibition in [2] and in test [4] were 9.63% and -9.32%, respectively. The Potency result in test [3], in test [8] and in [9] was “inactive” in each case. Besides, in test [5], the activity, negative = inhibition was 4.56%.
In the case of `CC1(CCC(=O)OC2CCCCC2)OCCO1`, the Potency is above 11.4 µM in [1], above 46 µM in test [6] and above 9.22 µM in test [7]. The results for the activity change, negative = inhibition in test [2] and in test [4] were 4.96% and 19.8%, respectively. Besides, the Potency result in test [3], in test [8] and in test [9] was “inactive” throughout. In test [5], the activity, negative = inhibition is 4.55%.
`CN(CC(=O)O)Cc1c(O)c(Cl)cc(Cl)c1Cl`: the Potency in test [1] was above 11.4 µM; in test [6], above 46 µM; in [7] it was above 9.22 µM. Further, the activity change, negative = inhibition in test [2] is -1.4%; in test [3], -1% [at 2.29 µM]; in test [4], 11.2%. For the same molecule, in test [5], the activity, negative = inhibition was 4.84%. Also, the Potency entry in [8] and in test [9] was “inactive” in each case.
As to `CC[C@@H](CS(=O)(=O)O)[N+](=O)[O-]`, the Potency in test [1] is above 11.4 µM; in test [6], above 46 µM; in [7], above 9.22 µM. Also, the activity change, negative = inhibition in test [2] is 7.92%; in test [4] it was 19.9%. Also, the Potency entry in test [3], in test [8] and in [9] was “inactive” each time. The activity, negative = inhibition in test [5] is 10.6%.
`Nc1ncnc2nc(N3CCN(CCO)CC3)[nH]c12`: the Potency in test [1] is above 11.4 µM; in test [6], above 46 µM; in test [7] it was above 9.22 µM. The activity change, negative = inhibition in test [2] was 2.43%; in test [3] it was -1.2% [at 2.29 µM]; in test [4], 8.33%. In [5], the activity, negative = inhibition is -1.25%. Moreover, the Potency entry in test [8] and in [9] was “inactive” in each case.
Take `O=C(O)c1ccccc1/C=N\N=C1c2ccccc2-c2ccccc21`: the Potency was above 11.4 µM in test [1], 0.316 µM (active) in test [3], above 46 µM in test [6] and above 9.22 µM in test [7]. For the same molecule, the activity change, negative = inhibition in [2] is 20.6%; in [4] it was 7.67%. Further, in [5], the activity, negative = inhibition was -13.9%. Also, the Potency result in test [8] and in test [9] was “inactive” throughout.
For the molecule `O=C(O)c1ccccc1CN1CCC[C@@H](C(=O)O)C1`, the Potency was above 11.4 µM in test [1], above 46 µM in test [6] and above 9.22 µM in test [7]. Further, the figures for the activity change, negative = inhibition in [2] and in test [4] were -3.95% and 12.7%, respectively. For the same molecule, the Potency entry in test [3], in test [8] and in [9] was “inactive” in each case. In addition, the activity, negative = inhibition in [5] is 8.09%.
Consider `O=C(O)c1ccc(NS(=O)(=O)Cc2ccccc2)cc1`, for which the Potency was above 11.4 µM in test [1], above 46 µM in [6] and above 9.22 µM in [7]. The activity change, negative = inhibition in [2] was 6.38%; in [4], -0.542%. In addition, the Potency entry in test [3], in test [8] and in test [9] was “inactive” each time. For the same molecule, the activity, negative = inhibition in [5] was -0.621%.
Take `OCCNc1ncnc2c1ncn2[C@@H]1O[C@@H](CO)[C@H](O)[C@@H]1O`: the Potency in test [1] was above 11.4 µM; in [6], above 46 µM; in test [7], above 9.22 µM. For the same molecule, the activity change, negative = inhibition in test [2] was 3.21%; in [4] it was 9.99%. Also, the Potency entry in test [3], in [8] and in test [9] was “inactive” in each case. Besides, the activity, negative = inhibition in [5] was 25.8%.
Consider `NCc1ccc(C(=O)O)cc1`, for which the Potency in [1] is above 11.4 µM; in [6], above 46 µM; in [7], above 9.22 µM. Besides, the results for the activity change, negative = inhibition in test [2], in [3] and in test [4] were 3.17%, -4.8% [at 2.29 µM] and 6.92%, respectively. Besides, the activity, negative = inhibition in test [5] was -2.22%. The Potency entry in test [8] and in [9] was “inactive” throughout.
In the case of `CC(=O)[C@H]([C@@H](c1ccccc1)N1CCOCC1)N1CCOCC1`, the Potency was above 11.4 µM in test [1], above 46 µM in test [6] and above 9.22 µM in test [7]. In addition, the activity change, negative = inhibition in test [2] is 4%; in test [4], 15.1%. Also, the Potency entry in test [3], in [8] and in [9] was “inactive” in each case. In test [5], the activity, negative = inhibition was 4.56%.
Take `COc1cc(NCCC(=O)O)c2ncccc2c1`: the figures for the Potency in [1], in test [6] and in test [7] were above 11.4 µM, above 46 µM and above 9.22 µM, respectively. In addition, the activity change, negative = inhibition in [2] is 2.4%; in test [4], 2.69%. Besides, the Potency entry in test [3], in test [8] and in test [9] was “inactive” each time. In addition, the activity, negative = inhibition in test [5] is -1.17%.
`Cc1cc(C)c(O)c(Cc2cccc(Cc3cc(C)cc(C)c3O)c2O)c1`: the Potency in test [1] was above 11.4 µM; in test [6], above 46 µM; in [7], above 9.22 µM. For the same molecule, the activity change, negative = inhibition in test [2] is 0.471%; in test [3], -14.7% [at 2.29 µM]; in test [4], 11.9%. Also, in [5], the activity, negative = inhibition is 2.38%. Besides, the Potency result in test [8] and in test [9] was “inactive” in each case.
For the molecule `CC[C@@H](Nc1ncnc2nc[nH]c12)C(=O)O`, the Potency in [1] is above 11.4 µM; in test [6] it was above 46 µM; in [7], above 9.22 µM. Moreover, the activity change, negative = inhibition in test [2] was -11.2%; in test [4] it was -4.99%. Moreover, the Potency entry in test [3], in [8] and in test [9] was “inactive” each time. In addition, in [5], the activity, negative = inhibition was 0.774%.

The values above are taken from PubChem BioAssay (NCATS).
